Source: PubChem BioAssay (several laboratories)
Mcl1 Bid PPI: Mcl-1/Bid interaction inhibition | inhibition, % at 21.7 µM | TR-FRET Mcl-1/Bid-Dy647 peptide binding, 1536-well | Q07820 | AID 1021 | 0.97% of 220,000 active;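 active means compounds that cut the binding signal by more than half at the single screening dose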;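 further: His-tagged Mcl-1 with europium anti-His antibody binding Bid BH3 peptide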
Pf gamet viab: kills late stage P. falciparum gametocytes; P. falciparum stage V gametocytes, ATP luminescence, 24 h; inhibition, % at 10.9 µM; 0.065% of 150,000 active;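 active means inhibition above the mean plus 3 SD of compounds within the control limits, set per campaign, cut at about 38% in these data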
Mcl1 Noxa PPI: Mcl-1/Noxa interaction inhibition; inhibition, % at 21.7 µM; 1.5% of 220,000 active; TR-FRET Mcl-1/Noxa peptide binding, 2 h; Q07820;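 active means compounds that cut the protein-peptide binding signal by more than 50% relative to plate controls in a single-dose test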;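 further: His-tagged Mcl-1 with rhodamine Noxa BH3 peptide and terbium anti-His antibody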
14-3-3 Bad inh: disrupts binding of bovine 14-3-3 zeta to phospho-Bad peptide; P63103; TR-FRET 14-3-3zeta/Dy647-pBad peptide displacement, 1 h; inhibition, % at 21.7 µM; 0.71% of 220,000 active; AID 781;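 active means inhibition above about 70%, limit read from the data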
eIF4E-4G inh: blocks eIF4E binding to eIF4G; P63073+Q04637; TR-FRET eIF4E-eIF4GI(517-606) binding, 2 h; AID 782; inhibition, % at 21.7 µM; 0.37% of 220,000 active;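 active means inhibition above about 30%, limit read from the data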
Mcl-1 Bim block: inhibitors of Bim-Mcl-1 interaction, human; Q07820; Bead-based flow cytometry, Bim peptide-Mcl-1 binding; 0.1% of 190,000 active; AID 1009; inhibition, % at 10 µM; in the data active means inhibition above about 40%
Numbers stand for hits; – = inactive; · = no result given; [ ] = remark or other dose. Hits are enriched below; roughly 2.7% of the tested compounds scored in any of these assays.

SMILES | Mcl1 Bid PPI | Pf gamet viab | Mcl1 Noxa PPI | 14-3-3 Bad inh | eIF4E-4G inh | Mcl-1 Bim block
O=C(Cc1cccs1)Nc1cccc(C(=O)Nc2ccc(C(=O)O)cc2)c1 | – | – | – | – | – | –
CCOC(=O)c1cc(-c2ccco2)nc2c1c(C)nn2-c1cccc(Cl)c1 | – | – | 78 | – | – | –
N#Cc1sc2nc(C3CC3)cc(-c3ccccc3)c2c1N | – | – | – | – | – | –
CCN(CC)c1ccc(/C=C2/C(=O)c3ccc(C(=O)O)cc3C2=O)cc1 | – | – | 58 | – | – | ·
O=C(Cn1cncn1)c1ccccc1 | – | – | – | – | – | ·
CCOc1cc(C2c3c(n[nH]c3C)C(=O)N2c2ccc(C)cc2)ccc1O (configuration not stated) | – | – | – | – | 64.9 | –
N#Cc1sc2nc(-c3ccccc3)cc(-c3ccco3)c2c1N | 74 | · | 102 | – | – | –
N#Cc1cc2c(nc1SCC(=O)Nc1sc3c(c1C#N)CCC3)CCC2 | – | · | – | – | – | –
c1ccc2c(c1)oc1c(N3CCOCC3)ncnc12 | – | – | – | 81 | – | –
O=C1N=c2ccccc2=C1c1sc(NS(=O)(=O)c2ccccc2)nc1O | – | – | – | – | – | –
CCC(C)(C)c1ccc(OCCCC[n+]2cccc(C)c2)c(C(C)(C)CC)c1 | – | – | – | – | – | –
COc1ccc2[nH]c(C)c(CN3CCCCC3)c(=O)c2c1 | · | – | · | · | · | ·
CCCSc1nc(N)c2c3c(sc2n1)CN(C)CC3 | – | · | – | – | – | –
Cc1ccnc(NC(c2ccccc2O)c2oc(CO)cc(=O)c2O)c1 (configuration not stated) | – | · | 70 | – | – | –
COc1c(Cl)cc(Cl)cc1CNCCO | – | – | – | – | – | –
CCN(CC)c1ccc(NC(=O)COC(=O)c2ccc3ccccc3n2)cc1 | – | · | 57 | – | – | –
C#CCOCCOCCOCCNc1nc(N2CCN(C(=O)[C@H](CCCCN)n3cc(C(N)[C@H](C)CC)nn3)CC2)nc(N2CCN(C(=O)[C@H](CCC(=O)O)n3cc(C(N)[C@H](C)CC)nn3)CC2)n1 (some centres not stated) | 75 | · | – | – | – | –
O=C(CN1CCCCC1)Nc1ccccc1 | – | · | – | – | – | –
CCOC(=O)CSc1nnc2n1C(C)(C)Cc1ccccc1-2 | – | – | 92 | – | – | –
C/C(=N\NC(=O)c1c(Cl)c(C)nn1C)c1cccc(NC(=O)COc2ccccc2)c1 | 59.8 | · | – | – | – | –
CCn1c(=O)c(C(=O)NCCNCCO)c(O)c2ccccc21 | 52 | · | – | · | · | –
CCN1C(=O)/C(=C\c2ccc(-c3ccc([N+](=O)[O-])cc3OC)o2)SC1=Nc1cccc(C(=O)O)c1 | 70 | · | 98 | – | 64 | –
O=[N+]([O-])c1cc(S(=O)(=O)N2CCCCC2)ccc1NCCN1CCOCC1 | – | – | – | – | – | –
Cc1ccc(OS(=O)(=O)c2cn(C)c(=O)n(C)c2=O)cc1C | – | – | – | – | – | –
CN(C)c1ccc(NC(=O)COC(=O)c2cc(Cl)ccc2[N+](=O)[O-])cc1 | – | – | 54 | – | – | –
SMILES | Mcl1 Bid PPI | Pf gamet viab | Mcl1 Noxa PPI | 14-3-3 Bad inh | eIF4E-4G inh | Mcl-1 Bim block
OCCN1CCN(CCOc2cccc(Cl)c2)CC1 | – | – | – | – | – | –
O=C(COC(=O)c1cc(-c2ccco2)nc2ccccc12)NCc1ccccc1 | – | · | – | – | – | –
CCCN(Cc1cc(=O)[nH]c2ccccc12)C(=O)CC | – | – | – | 76 | – | ·
COc1ccc(-c2csc(Nc3ccc(S(N)(=O)=O)cc3)n2)cc1 | – | – | 53 | 70[fluorescence artefact?] | – | –
Cc1ccc(NC(=O)CN2C(=O)NC(C)(c3ccc(Cl)cc3)C2=O)cc1S(=O)(=O)N1CCOCC1 (configuration not stated) | – | – | – | – | – | –
Cc1ccc(-n2cnnn2)c2cccnc12 | 57 | · | – | – | – | –
CCn1cc(C(=O)Nc2ccc(OC)c(S(=O)(=O)N3CCCCC3)c2)c(=O)c2ccc(C)nc21 | – | · | – | – | – | –
O=C(O)c1cnn2c(-c3ccccc3)ccnc12 | · | – | · | · | · | ·
Cc1nc2scc(-c3ccccc3)c2c(=O)n1N | – | · | – | – | – | –
COC(=O)c1cc(=O)nc2sc3ccccc3n12 | – | – | – | · | · | –
CC(C)CCOc1ccc(/C=C2\CCn3c2nc2cc(C(=O)O)ccc2c3=O)cc1 | – | – | 77.7 | – | – | –
